According to PubChem BioAssay AID777 (Sanford-Burnham Center for Chemical Genomics, 2007):
The whole screen tested about 96,000 compounds, of which about 19,000 (20%) were called active. These entries were drawn from the full list. Values without a mark were called inactive.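 How the source made its calls: active means blocking of liver enzyme CYP2C9 beyond about 50% at 5 µM (limit read from the data); inactive means the rest.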

biological target: Cytochrome P450 2C9 (Homo sapiens) (UniProt P11712); assay: blockers of cytochrome P450 2C9 activity – biochemical, luminescence, ADME assay, primary screen (AID 777); details: CYP2C9 Supersomes, luciferin-H conversion, at 5 µM, stronger effect = higher value
Sequence (P11712 whole entry, looked up): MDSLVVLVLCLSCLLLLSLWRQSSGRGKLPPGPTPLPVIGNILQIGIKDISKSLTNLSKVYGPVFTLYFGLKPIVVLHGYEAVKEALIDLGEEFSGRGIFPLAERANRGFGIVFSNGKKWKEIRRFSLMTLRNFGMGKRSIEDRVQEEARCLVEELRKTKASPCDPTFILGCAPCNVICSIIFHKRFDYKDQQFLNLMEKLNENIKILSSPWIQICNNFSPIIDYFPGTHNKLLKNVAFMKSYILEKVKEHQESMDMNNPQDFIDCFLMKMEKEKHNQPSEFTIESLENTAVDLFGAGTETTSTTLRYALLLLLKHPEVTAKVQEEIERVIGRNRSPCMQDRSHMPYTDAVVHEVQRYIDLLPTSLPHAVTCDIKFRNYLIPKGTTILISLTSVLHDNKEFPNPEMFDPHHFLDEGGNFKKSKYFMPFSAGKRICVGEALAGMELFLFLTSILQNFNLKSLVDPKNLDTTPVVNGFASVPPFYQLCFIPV

SMILES	inhibition
O=C(Nc1cc(N2CCOCC2)ncn1)NC1(C(F)(F)F)Oc2ccc(Cl)cc2O1 (stereo not drawn)	21.6%
CC(=O)Nc1ccc(S(=O)(=O)N2CCC(N(C)CCC(C)C)CC2)cc1	19.4%
O=C(Nc1ccncc1)c1c(F)cccc1F	40.2%
Cc1ccc2nc(SC(C)C(=O)NCc3ccco3)[nH]c2c1 (stereo not drawn)	44.2%
Cc1ccc(C(C(=O)NC2CCCC2)N(Cc2ccco2)C(=O)CCC(=O)Nc2ccccn2)cc1 (stereo not drawn)	28.7%
Cc1cc(C)nc(SCc2ccccc2C#N)n1	-24.8%
CCOC(=O)c1c(NC(C)=O)sc2c(O)c(Br)ccc12	55% (active)
Cn1c(NC(=O)c2ccco2)c(-c2ccccc2Cl)c(=O)c2ccccc21	-3.7%
CCOC(=O)CC1=CC(=O)Nc2ccccc2N1	7.1%
Cc1onc(-c2ccccc2)c1C(=O)N1CCOCC1	-1.3%
COc1ccc(S(=O)(=O)N2CCN(c3ncnc4c(-c5ccccc5)nsc34)CC2)cc1	51.9% (active)
CCN(CC)S(=O)(=O)c1cccc(C(=O)NCC(=O)OCC(=O)NCc2ccccc2)c1	63.3% (active)
CCN1C(=O)c2cccc3c(N)ccc1c23	7.7%
S=C(NCc1ccc(Cl)cc1)NC12CC3CC(CC(C3)C1)C2	49.3%
Cc1ccc2c(c1)N(CC(=O)N1CCCc3ccccc31)C(=O)C(C)O2 (stereo not drawn)	22%
Cc1ccc(C)c(NC(=O)C2CCCN2C(=O)OC(C)(C)C)c1 (stereo not drawn)	-1.5%
CCC(CC)C(=O)Nc1cc(C(=O)OC)cc(C(=O)OC)c1	9%
CN1CCN(C(=O)Cn2c(C(F)(F)F)nc3ccccc32)CC1	-8.1%
O=C(OC1CCOC1=O)c1ccc(-c2nc3ccccc3s2)s1 (stereo not drawn)	4.9%
Cc1nn(C)cc1C(=O)NNC(=S)Nc1ccc(Cl)cc1	18.7%
N#Cc1c2c(c(N3CCN(CCO)CC3)n3c1nc1ccccc13)CCCC2	58.2% (active)

SMILES	inhibition
CCOC(=O)c1cc2cc(C)ccc2[nH]1	13.9%
Cc1[nH]nc(-c2ccc(OCc3cnn(-c4ccccc4)c3)cc2O)c1Oc1ccc(Cl)cc1	66.2% (active)
Cc1c(C=O)c2ccccn2c1C(=O)c1ccncc1	40.3%
CCN(CC)S(=O)(=O)c1cc(C(=O)Nc2ccccn2)ccc1C	38.8%
CCCC(=O)Nc1ccc2c(c1)nc1n2CCSC1	3.2%
O=C1Nc2ccccc2C12Nc1ccccc1S2 (stereo not drawn)	37.5%
Cc1ccc(-c2csc(-c3c[nH]c4ccccc34)n2)cc1	9.8%
O=C(Nc1cc2c3c(c1)C1CCCC1CN3CC1CCCC21)c1ccc([N+](=O)[O-])cc1 (stereo not drawn)	96.3% (active)
Cc1ccc(C(=O)/C=C/c2c(C)nn(-c3ccccc3)c2Cl)cc1	90.4% (active)
CCCc1cc(=O)n2[nH]c(SCc3ccccc3)nc2n1	43.9%
O=C(COc1ccccc1F)NC1CC1	-15.2%
CCCCn1c(SCc2ncc(-c3ccccc3)o2)nc2cc(S(N)(=O)=O)ccc21	54.5% (active)
CC/C(=N\O)C(C)(C)/[N+]([O-])=C/c1ccc(Br)cc1	0.5%
O=C(Nc1ccccc1)c1nnsc1S(=O)(=O)c1ccc(Cl)cc1	74.9% (active)
COc1ccc([N+](=O)[O-])cc1NC(=O)CCc1ccccc1	-65.9%
CCCc1[nH]nc2c1C(c1ccc(OC)c(Cn3nc(C)c(Br)c3C)c1)C(C#N)=C(N)O2 (stereo not drawn)	11.8%
O=C(CSc1ccc(/C=N/NC(=O)c2cccc(F)c2)o1)Nc1ccccc1	80.3% (active)
CCOC(=O)Cn1c(CN(Cc2ccccc2)Cc2ccccc2)nc2c1c(=O)[nH]c(=O)n2C	48.8%
COc1ccc(CN2CN(C(C)C)CSC2=S)cc1	34%
Cc1ccc(C(=O)N/N=C/c2sc(=O)n(Cc3cccc(C(=O)O)c3)c2Cl)cc1	12.3%
O/N=C1\CC2(Cc3nonc31)OCCO2	4%

SMILES	inhibition
O=C(CCN1c2ccccc2Sc2ccccc21)Nc1ccccc1	95.4% (active)
Cc1ccc(S(=O)(=O)N2CCCC2C(=O)NCc2ccco2)cc1 (stereo not drawn)	-48.4%
Cc1cc(=O)oc(C)c1C(=O)N1CCCCC1	4.9%
COc1ccccc1N(CC(=O)N1CCCCC1)S(=O)(=O)c1ccccc1	56.8% (active)
Cc1ccc(-n2ncc3c(=O)[nH]cnc32)c(C)c1	2.5%
COc1ccc(CNC2CCCCC2)cc1	2.3%
COc1cc(-c2nnc(Cn3cc(C(F)(F)F)ccc3=O)o2)cc(OC)c1OC	12%
CCCC(=O)Nc1nnc(CC(=O)OCC)s1	-12.8%
Cc1cc(C(=O)OCC(=O)NCc2ccco2)c(C)n1-c1ccccc1	42.1%
CCCCc1nnc(NC(=O)CSc2nc(C)cc(=O)[nH]2)s1	14%
Cc1nc(NC2=NC(C(=O)Nc3ccc(Cl)cc3)CC(=O)N2)nc2ccccc12 (stereo not drawn)	1.6%
COC(=O)c1ccc(NCC(=O)c2ccccc2)cc1	48.7%
O=C1CC(c2cccc(Br)c2)C2=C(CCCC2=O)N1 (stereo not drawn)	10.3%
C=C(Br)Cn1c(CCCC)nc2ccccc21	35%
CCCN1C(=O)C(NC(C)=O)c2cc(OC)ccc21 (stereo not drawn)	-5.4%
COc1ccc(CCN(C)C(=O)C2CCCN(Cc3ccc(OC)c(OC)c3)C2)cc1OC (stereo not drawn)	27.1%
C=CCOc1nc2c(c(=O)n(C)c(=O)n2C)n1Cc1ccc(Cl)cc1Cl	8.1%
CC1CCCN(C(=O)Cn2c(=O)oc3ccccc32)C1 (stereo not drawn)	7.8%
O=C1CCC(C(=O)Nc2ccc(OC(F)F)cc2)N1 (stereo not drawn)	1.2%
Cc1ccc2oc(=O)c3cnn(CC(=O)N4CCCCCC4)c3c2c1	4.4%
COc1ccc(NC(=O)c2c(SC)nsc2SC)cc1	12.2%
